Assay results from PubChem BioAssay.
Records with an inconclusive call do not appear. Active and inactive are the calls of the source. Unless noted, the rule behind the calls is not given here.

Legend:
[1] = OD615 S. cerevisiae growth inhibition, permissive medium, pilot counter-assay, permissive growth control for S. cerevisiae lifespan shortening project (AID 705;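 active = growth inhibition above 25% in both replicates, a cutoff set 3 SD above the mean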); conditions: OD615, 24 h, at 10 µM, stronger effect = higher value
[2] = Restrictive medium S. cerevisiae growth inhibition, OD615, pilot screen of yeast lifespan reduction project, restrictive growth control (AID 706;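 active = growth inhibition above a set limit, 3 SD over mean compound inhibition, in both replicates, cut at about 43% in these data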;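 note: modified DeaD lifespan yeast strain shifted to restrictive glucose medium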); conditions: OD615, 48 h, at 10 µM, stronger effect = higher value
[3] = viability gain of MRP-1-high H69AR cells under doxorubicin, pilot screen, MRP-1 activator project, CellTiter-Glo, duplicate (AID 807;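 active = viability increase at or above a cutoff of the median across tested compounds plus 3 SD, cut at about 8.5% in these data, passing the limit was not always enough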;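 note: compound pretreatment 18-22 h then 72 h combined with doxorubicin; 0% = doxorubicin alone and 100% = vehicle without doxorubicin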); conditions: H69AR viability with doxorubicin, CellTiter-Glo luminescence; at 10 µM; stronger effect = higher value
[4] = growth suppression of beta-catenin knockout HCT116, pilot screen, human colon tumor cells (AID 823;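 active = cell viability at or below a set limit in both duplicate runs, the limit being the all-compound median minus 4 SD, cut at about 23% in these data, passing the limit was not always enough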;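 note: 0% = wells killed by 20 µM Hyamine and 100% = untreated DMSO cell wells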); conditions: CellTiter-Glo, 60 h, at 10 µM, stronger effect = lower value
[5] = growth suppression of PTEN-deleted HCT116, pilot screen, cell-based, HCT116 clonal line, CellTiter-Glo (AID 824;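 active = viability at or below 27.92% in each of two runs, the all-compound median minus 4 SD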;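 note: 0% = 20 µM Hyamine control and 100% = vehicle cell control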); conditions: 60 h, at 10 µM, stronger effect = lower value
[6] = inhibitors of the yeast RAM network, pilot screen, dse1pr::URA3 reporter, 5-FOA selection (AID 869;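 active = inhibition over a set limit, the all-compound mean plus 3 SD, in both replicate runs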;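 note: 0% = DMSO wells with no growth and 100% = 10 µM 1-NA-PP1 with full growth; RAM network block rescues cells from 5-FOA so hits raise OD615 growth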); conditions: S. cerevisiae dse1pr::URA3 5-FOA growth, OD615, 2 d, at 10 µM, stronger effect = higher value
[7] = RAM signaling pathway blockade in yeast – S. cerevisiae, Pdr1DBD-CYC8 efflux-inhibited sensitized strain, primary screen (AID 1298;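 active = RAM network inhibition above 8.4% in each of two replicates, 3 SD over the compound average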;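 note: 0% = DMSO untreated cells without growth and 100% = 10 µM 1-NA-PP1 full growth; higher means more yeast growth rescued from 5-FOA killing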); conditions: S. cerevisiae cbk1-as DSE1-URA3 strain, 5-FOA growth OD615, 2 d; at 50 µM; stronger effect = higher value
[8] = Recombinant Mtb pantothenate synthetase (PanC) inhibitors, coupled enzyme, confirmatory (AID 375); conditions: coupled enzyme assay;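 for inhibition: 0% = full reaction with vehicle and 100% = no enzyme background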
[9] = molecular target: Pantothenate synthetase (Mycobacterium tuberculosis (strain ATCC 25618 / H37Rv)) (UniProt P9WIL5); assay: as above; conditions: coupled enzyme assay; at 10 µM, stronger effect = higher value
[10] = SK-BR-3 cell growth inhibitors, pilot screen, 24 h, human (AID 572;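 active = viability at or below 10% of carrier control in both of two separate runs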;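 note: compound exposure lasted between 18 and 24 h rather than exactly 24 h; 100% = carrier-treated control wells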); conditions: SK-BR-3 viability, CellTiter-Glo luminescence, at 10 µM, stronger effect = lower value
[11] = HUVEC growth inhibition – cell-based, human, primary screen (AID 575;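 active = viability at or below 30% in both replicate assays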;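 note: 100% = median of untreated cell wells with 0.1% DMSO on each plate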); conditions: HUVEC proliferation, CellTiter-Glo luminescence, 72 h; at 10 µM; stronger effect = lower value
[12] = reversal of MRP1-mediated doxorubicin resistance, pilot screen, H69AR cells, doxorubicin co-treatment (AID 601;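 active = viability loss from added drug above about 55%, and viability with drug at most 40%, in both replicates, limit read from the data, passing the limit was not always enough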); conditions: CellTiter-Glo, 72 h, at 10 µM
[13] = 384-well plate pilot, post-Golgi transport modulator project, inhibition of yeast transport mutant growth (AID 636; in the data active = inhibition above about 31%); conditions: absorbance 615 nm, about 18 h, stronger effect = higher value
[14] = growth suppression of yeast trafficking mutant, preliminary HTS, modulators of trafficking downstream of Golgi apparatus project, 1536-format plate, OD 615 nm (AID 637; in the data active = inhibition above about 30%); conditions: yeast transport mutant growth, absorbance 615 nm, 18 h; stronger effect = higher value
[15] = measured here: coupling enzymes IC50 repeat trials unless noted

Pantothenate synthetase (Mycobacterium tuberculosis (strain ATCC 25618 / H37Rv)), sequence (P9WIL5 whole entry, looked up): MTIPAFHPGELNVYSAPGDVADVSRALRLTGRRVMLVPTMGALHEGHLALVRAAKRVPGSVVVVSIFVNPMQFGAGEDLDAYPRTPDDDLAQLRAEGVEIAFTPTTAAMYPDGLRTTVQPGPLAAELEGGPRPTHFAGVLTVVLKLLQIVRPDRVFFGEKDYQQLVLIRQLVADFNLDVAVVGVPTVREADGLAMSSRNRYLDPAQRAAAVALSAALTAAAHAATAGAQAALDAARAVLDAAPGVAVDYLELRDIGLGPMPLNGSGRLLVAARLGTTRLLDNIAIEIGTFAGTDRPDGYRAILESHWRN

In the case of `COc1ccc(CC2C(=O)NC(=O)N(c3ccccc3)C2=O)c(OC)c1` (stereo not drawn), the growth inhibition [1] is reported as -13.5% (inactive), the growth inhibition [2] is reported as 0.545% (inactive) and the viability increase [3] is reported as -1.2% (inactive). The viability [4] was 89.6% (inactive), the viability [5] was 96.9% (inactive) and the inhibition [6] was -0.495% (inactive). The RAM network inhibition [7] was 0.67% (inactive).
With `CN1CCN(c2ncnc3ccc(Br)cc23)CC1` the growth inhibition [1] was -1.88% (inactive), the growth inhibition [2] was 5.46% (inactive) and the viability increase [3] was -1.88% (inactive). The viability [4] was 94.2% (inactive), the viability [5] was 98.4% (inactive) and the inhibition [6] was -0.575% (inactive). The RAM network inhibition [7] was 2.92% (inactive).
For `CC(C)(C)C1CCc2onc(C(=O)Nc3cnn(Cc4ccc(F)cc4)c3)c2C1` (stereo not drawn), the IC50 ([8]; measured here: coupling enzymes IC50 repeat trials) was over 100 µM and the IC50 ([8]; measured here: coupling enzymes counter-screen IC50) was over 100 µM.
In the case of `O=C(O)c1cc2ccccc2oc1=O`, the growth inhibition [1] is reported as -21.9% (inactive), the growth inhibition [2] is reported as -5.03% (inactive) and the viability increase [3] is reported as -0.27% (inactive). For the same compound, the viability [4] was 103% (inactive), the viability [5] was 99.6% (inactive) and the inhibition [6] was 1.08% (inactive). For the same compound, the RAM network inhibition [7] was 1.06% (inactive).
In the case of `Cc1c(C(=O)N2CCC3(CC2)OCCO3)oc2ccc(S(=O)(=O)N3CCOCC3)cc12`, the growth inhibition [1] is reported as -9.41% (inactive), the growth inhibition [2] is reported as -18.4% (inactive) and the viability increase [3] is reported as -1.67% (inactive). For the same compound, the viability [5] was 98.4% (inactive), the inhibition [6] was 1.09% (inactive) and the RAM network inhibition [7] was 1.19% (inactive).
In the case of `Cc1ccc(Cn2ccc(NC(=O)c3cc(-c4cccc(Cl)c4)on3)n2)cc1`, the IC50 [8, 15] is reported as over 100 µM and the outcome [9] is reported as “inactive”.
With `FC(F)(F)/C(=N\P(=S)(N1CCOCC1)N1CCOCC1)N1CCOCC1` the growth inhibition [1] was 6.63% (inactive), the growth inhibition [2] was -10.3% (inactive) and the viability increase [3] was -1.97% (inactive). For the same compound, the viability [4] was 94.9% (inactive), the inhibition [6] was 1.79% (inactive) and the RAM network inhibition [7] was 5.4% (inactive).
In the case of `O=C(Cc1ccc(Br)cc1)N1CCN(Cc2ccccc2)CC1`, the growth inhibition [1] is reported as -2.42% (inactive), the growth inhibition [2] is reported as -2.88% (inactive) and the viability increase [3] is reported as -1.69% (inactive). The viability [5] was 72.7% (inactive), the inhibition [6] was 1.23% (inactive) and the RAM network inhibition [7] was 5.41% (inactive).
For `O=C(NC1(C(F)(F)F)Oc2ccccc2O1)N1CCC2(CC1)OCCO2`, the growth inhibition [1] was -4.29% (inactive), the growth inhibition [2] was 1.45% (inactive) and the viability increase [3] was -5.11% (inactive). The viability [4] was 51.5% (inactive), the viability [5] was 79.8% (inactive) and the inhibition [6] was 0.465% (inactive). The RAM network inhibition [7] was 0.45% (inactive).
For `COc1cc(C2SCC(=O)Nc3c2c(=O)[nH]n3C2CCCCCC2)cc(OC)c1OC` (stereo not drawn), the growth inhibition [1] was -22.7% (inactive), the growth inhibition [2] was -4.26% (inactive) and the viability increase [3] was -2.62% (inactive). For the same compound, the viability [4] was 92.6% (inactive), the inhibition [6] was 2.39% (inactive) and the RAM network inhibition [7] was 2.76% (inactive).
In the case of `COc1cc2c(cc1OC)C(C(=O)N1CCC3(CC1)OCCO3)C(c1ccccc1F)N(C)C2=O` (stereo not drawn), the growth inhibition [1] is reported as -3.76% (inactive), the growth inhibition [2] is reported as 12% (inactive) and the viability increase [3] is reported as -3.17% (inactive). The viability [5] was 84.3% (inactive), the inhibition [6] was 1.23% (inactive) and the RAM network inhibition [7] was 0.57% (inactive).
In the case of `Cc1nc2ccc(Cl)cn2c1P(=S)(N1CCOCC1)N1CCOCC1`, the growth inhibition [1] is reported as -10.4% (inactive), the growth inhibition [2] is reported as 4.46% (inactive) and the viability increase [3] is reported as -2.81% (inactive). For the same compound, the viability [4] was 99.8% (inactive), the inhibition [6] was 0.175% (inactive) and the RAM network inhibition [7] was 5.03% (inactive).
In the case of `O=C(O)C1CN2CCC1CC2` (stereo not drawn), the growth inhibition [1] is reported as -6.59% (inactive), the growth inhibition [2] is reported as 5.84% (inactive) and the viability increase [3] is reported as -0.31% (inactive). For the same compound, the viability [4] was 96.2% (inactive), the viability [5] was 93.3% (inactive) and the inhibition [6] was 0.99% (inactive). For the same compound, the RAM network inhibition [7] was -0.77% (inactive).
In the case of `Nc1ccc(S(=O)(=O)N2CCCCC2c2cccnc2)cc1` (stereo not drawn), the growth inhibition [1] is reported as -3.15% (inactive), the growth inhibition [2] is reported as 0.935% (inactive) and the viability increase [3] is reported as -0.96% (inactive). For the same compound, the viability [4] was 103% (inactive), the viability [5] was 104% (inactive) and the inhibition [6] was 0.625% (inactive). The RAM network inhibition [7] was -0.2% (inactive).
For `Cc1ccc(Cn2ccc(NC(=O)c3cc(-c4ccc(Br)cc4)on3)n2)cc1`, the IC50 [8, 15] was over 100 µM and the outcome [9] was “inactive”.
For `Cc1csc(NC(=O)c2cccc(S(=O)(=O)N3CCCCC3)c2)n1`, the inhibition [9] was 0% (inactive).
For `Cn1c(=O)c2c(nc(-n3ccnc3)n2C)n(C)c1=O`, the inhibition [9] was 0% (inactive).
For `O=c1c2ccccc2[se]n1-c1ccccc1`, the IC50 [8, 15] was 0.485 µM [measured here: coupling enzymes counter-screen IC50], the viability [10] was 67% (inactive) and the viability [11] was 42.1% (inactive). The differential viability (reversal) ([12]; H69AR cells + 2 uM doxorubicin, stronger effect = higher value) was 2.39% (inactive), the viability ([12]; H69AR cells + 2 uM doxorubicin, measured here: viability with 2 uM doxorubicin, stronger effect = lower value) was 1.34% and the viability ([12]; H69AR cells, compound alone cytotoxicity) was 3.73%. The inhibition [13] was 0.65% (inactive) and the inhibition [14] was -0.5% (inactive).
In the case of `Cc1ccc(Cn2ccc(NC(=O)c3cc(-c4ccc(Cl)cc4)on3)n2)cc1`, the IC50 [8, 15] is reported as over 100 µM and the outcome [9] is reported as “inactive”.
In the case of `CCN1C(=O)C2(C(C#N)=C(N)Oc3n[nH]c(C(C)C)c32)c2ccccc21` (stereo not drawn), the inhibition [9] is reported as 1% (inactive).
For `COc1cccc(-c2cc(C(=O)Nc3cc(C)n(Cc4ccc(Cl)cc4)n3)no2)c1`, the IC50 [8, 15] was over 100 µM and the inhibition [9] was 0% (inactive).
In the case of `Cc1ccc(Cn2ccc(NC(=O)c3cc(-c4ccc(F)cc4)on3)n2)cc1`, the IC50 [8, 15] is reported as over 100 µM and the outcome [9] is reported as “inactive”.
For `Cc1ccc(Cn2ccc(NC(=O)c3noc4c3CCCC4)n2)cc1`, the IC50 [8, 15] was over 100 µM and the inhibition [9] was 0% (inactive).
For `CCOC(=O)c1cccc(NC(=O)CS(=O)(=O)Cc2nc(-c3cccc(OC)c3)oc2C)c1`, the inhibition [9] was 0% (inactive).
In the case of `CC1(C)S[C@@H]2[C@H](NC(=O)[C@H](N)c3ccccc3)C(=O)N2[C@H]1C(=O)O`, the inhibition [9] is reported as 2% (inactive).
With `CC(NCCC(c1ccccc1)c1ccccc1)c1ccccc1` (stereo not drawn) the inhibition [9] was 0% (inactive).
With `Cc1cc(NC(=O)c2cc(-c3cccs3)on2)nn1Cc1ccc(Cl)cc1` the IC50 [8, 15] was over 100 µM and the outcome [9] was “inactive”.
In the case of `COc1ccc(C(O)Cn2c(=N)n(CCCN(C)C)c3ccccc32)cc1` (stereo not drawn), the inhibition [9] is reported as 0% (inactive).
For `Cc1cc(C(=O)Nc2cc(C)n(Cc3ccc(Cl)cc3)n2)no1`, the IC50 [8, 15] was over 100 µM and the inhibition [9] was 3% (inactive).
In the case of `Cc1cc(NC(=O)c2cc(-c3ccco3)on2)nn1Cc1ccc(Cl)cc1`, the IC50 [8, 15] is reported as over 100 µM and the outcome [9] is reported as “inactive”.
